PubChem BioAssay (EPA / NIEHS)
Where “and” joins values, the source holds several entries; their conditions need not be identical. Equal values may be shown once. Some structures have more than one record in an assay (separate samples or runs), and their calls can disagree. Calls of active or inactive are those of the source. How the source made its calls: active means hit-call score of the fitted dose curve at least 0.9, where 1 is the maximum; inactive means score below 0.9.

How the values were obtained:
[1] = BSK_BF4T_SRB: Viability Assessment in the BioMAP Diversity Plus: BF4T Assay (AID 2284274); conditions: primary human bronchial epithelial cells with fibroblasts;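 on AC50: total cell protein by sulforhodamine B staining as a cytotoxicity measure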
Summary of the method: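 Co-culture of human bronchial epithelial cells and dermal fibroblasts (BioMAP BF4T) exposed 24 h. Total protein by sulforhodamine B staining (0.1% SRB after 10% TCA fixation, 560 nm) in parallel cultures; fitted vs DMSO.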

[2] = read-out: urokinase Plasminogen Activator (uPA), PLAU (gene 5328); assay: BSK_BF4T_uPA: BioMAP Diversity Plus: BF4T Assay for urokinase Plasminogen Activator (uPA) Biomarker Activity (AID 2284275); conditions: primary human bronchial epithelial cells with fibroblasts
Summary of the method: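 Co-culture of human bronchial epithelial cells and dermal fibroblasts; uPA quantified by ELISA 24 hours after dosing, fitted relative to DMSO. Parallel SRB total-protein staining assessed overt cytotoxicity.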

[3] = read-out: Matrix Metallopeptidase 9 (MMP9), MMP9 (gene 4318); assay: BSK_BF4T_MMP9: BioMAP Diversity Plus: BF4T Assay for Matrix Metallopeptidase 9 (MMP9) Biomarker Activity (AID 2284276); conditions: primary human bronchial epithelial cells with fibroblasts
Summary of the method: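 Co-culture of human bronchial epithelial cells and dermal fibroblasts dosed for 24 h; MMP-9 quantified by ELISA and fitted upward versus DMSO. Cytotoxicity monitored in parallel cultures by SRB total-protein staining at the biomarker time point.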

[4] = read-out: Interleukin-8 (IL8), CXCL8 (gene 3576); assay: BSK_IMphg_IL8: BioMAP Diversity Plus: IMphg Assay for Interleukin-8 (IL8) Biomarker Activity (AID 2284277); conditions: primary human endothelial cells with macrophages
Summary of the method: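 Co-culture of human venular endothelial cells and macrophages exposed to chemicals for 24 h; IL-8 quantified by ELISA and compared against the DMSO baseline, with SRB total-protein staining in parallel cultures for cytotoxicity.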

[5] = read-out: Intercellular Adhesion Molecule 1 (ICAM1), ICAM1 (gene 3383); assay: BSK_BE3C_ICAM1: BioMAP Diversity Plus: BE3C Assay for Intercellular Adhesion Molecule 1 (ICAM1) Biomarker Activity (AID 2284278); conditions: primary human bronchial epithelial cells;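 on outcome: cell-surface ICAM-1 protein level quantified by ELISA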
Summary of the method: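 Measured by ELISA: ICAM-1 expressed by primary human bronchial epithelial cells 24 h after compound treatment, with upward-direction fitting versus DMSO vehicle.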

[6] = read-out: Interferon-inducible T-cell alpha chemoattractant (ITAC), CXCL11 (gene 6373); assay: BSK_BE3C_ITAC: BioMAP Diversity Plus: BE3C Assay for Interferon-inducible T-cell alpha chemoattractant (ITAC) Biomarker Activity (AID 2284279); conditions: primary human bronchial epithelial cells
Summary of the method: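 The assay measures I-TAC levels by ELISA in human primary bronchial epithelial cell cultures 24 hours after chemical treatment. Values reflect signal increase over the DMSO baseline.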

[7] = read-out: Interleukin-8 (IL8), CXCL8 (gene 3576); assay: BSK_BE3C_IL8: BioMAP Diversity Plus: BE3C Assay for Interleukin-8 (IL8) Biomarker Activity (AID 2284280); conditions: primary human bronchial epithelial cells
Summary of the method: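 IL-8 signal gain, normalised to DMSO vehicle, was scored after a 24 h chemical exposure of primary human bronchial epithelial cells, with detection by ELISA.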

[8] = read-out: Epidermal growth factor receptor (EGFR), EGFR (gene 1956); assay: BSK_BE3C_EGFR: BioMAP Diversity Plus: BE3C Assay for Epidermal growth factor receptor (EGFR) Biomarker Activity (AID 2284281); conditions: primary human bronchial epithelial cells
Summary of the method: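 Compound is added to human bronchial epithelial cells, cells incubate 24 h, then EGFR is detected by ELISA. Values reflect positive-direction fitting relative to DMSO.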

KRT18 (gene 3875) = assay: BSK_BE3C_Keratin818: BioMAP Diversity Plus: BE3C Assay for Keratin 818 Biomarker Activity (AID 2284282); conditions: primary human bronchial epithelial cells
Summary of the method: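 BE3C: human bronchial epithelial primary cells, 24 h exposure, Keratin 8/18 ELISA; DMSO = negative control/baseline; cytotoxicity by parallel SRB stain (0.1% SRB after 10% TCA fixation, 560 nm).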

[9] = read-out: Matrix Metallopeptidase 9 (MMP9), MMP9 (gene 4318); assay: BSK_BE3C_MMP9: BioMAP Diversity Plus: BE3C Assay for Matrix Metallopeptidase 9 (MMP9) Biomarker Activity (AID 2284283); conditions: primary human bronchial epithelial cells
Summary of the method: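 Endpoint is the ELISA MMP-9 signal in human primary bronchial epithelial cultures taken 24 h after chemical dosing. DMSO serves as negative control and baseline, with gain-of-signal fitting.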

| Compound | AC50 [1] | AC50 [2] | outcome [2] | AC50 [3] | AC50 [4] | outcome [4] | AC50 [5] | AC50 [6] | AC50 [7] | AC50 [8] | AC50 (KRT18 (gene 3875)) | outcome (KRT18 (gene 3875)) | AC50 [9] | outcome [1] | outcome [3] | outcome [5] | outcome [6] | outcome [7] | outcome [8] | outcome [9] |
| --- | --- | --- | --- | --- | --- | --- | --- | --- | --- | --- | --- | --- | --- | --- | --- | --- | --- | --- | --- | --- |
| O=S(=O)(Cl)C(F)(F)C(F)(F)C(F)(F)C(F)(F)C(F)(F)C(F)(F)C(F)(F)C(F)(F)F | 50.8 µM (active) and 46.8 µM (active) | 30 µM (active) | inactive | 49.2 µM (active) and 47.7 µM (active) | 36.7 µM (active) | inactive | 54.9 µM (active) and 54.8 µM (active) | 53.8 µM (active) and 55.1 µM (active) | 41.3 µM (active) and 21.5 µM (active) | 22.7 µM (active) and 30 µM (active) | 46.7 µM (active) | inactive | 55.1 µM (active) and 55.2 µM (active) |  |  |  |  |  |  |  |
| O=C(O)C(F)(F)C(F)(F)C(F)(F)C(=O)O |  |  | inactive |  |  | inactive |  |  |  |  |  | inactive |  | inactive | inactive | inactive | inactive | inactive | inactive | inactive |
| OCC(O)CC(F)(F)C(F)(F)C(F)(F)C(F)(F)C(F)(F)C(F)(F)C(F)(F)C(F)(F)F (stereo not drawn) |  |  | inactive |  |  | inactive |  |  |  |  |  | inactive |  | inactive | inactive | inactive | inactive | inactive | inactive | inactive |
| NCC(F)(F)C(F)(F)C(F)(F)C(F)(F)C(F)(F)C(F)(F)F |  |  | inactive | 778 nM (active) |  | inactive |  |  |  |  |  | inactive |  | inactive | inactive | inactive | inactive | inactive | inactive | inactive |
| O=C(O)C(F)(F)C(F)(F)C(F)(F)OC(F)(C(F)(F)F)C(F)(F)F |  |  | inactive |  | 16.1 µM (active) | inactive |  |  |  |  |  | inactive | 6.87 µM (active) | inactive | inactive | inactive | inactive | inactive | inactive | inactive |
| FC(F)(F)C(F)(F)C(F)(F)C(F)(F)C(F)(F)C(F)(F)C(F)(F)CCI |  |  | inactive |  |  | inactive |  |  | 0.662 µM (active) |  |  | inactive |  | inactive | inactive | inactive | inactive | inactive | inactive | inactive |
| OC(O)C(F)(F)C(F)(F)F |  |  | inactive |  |  | inactive |  |  |  |  |  | inactive |  | inactive | inactive | inactive | inactive | inactive | inactive | inactive |
| CCN(CCO)S(=O)(=O)C(F)(F)C(F)(F)C(F)(F)C(F)(F)C(F)(F)C(F)(F)C(F)(F)C(F)(F)F |  |  | inactive |  | 50.9 µM (active) | inactive | 51.6 µM (active) | 47.1 µM (active) and 42.6 µM (active) | 19.3 µM (active) and 11.8 µM (active) | 23.2 µM (active) and 13.9 µM (active) |  | inactive | 21.5 µM (active) and 43.3 µM (active) | inactive | inactive | inactive |  |  |  |  |
| NS(=O)(=O)C(F)(F)C(F)(F)C(F)(F)C(F)(F)C(F)(F)C(F)(F)F |  |  | inactive |  | 16.3 µM (active) and 8.64 µM (active) |  |  | 30 µM (active) | 25.1 µM (active) and 15.2 µM (active) |  |  | inactive | 13.9 µM (active) and 15 µM (active) | inactive | inactive | inactive | inactive |  | inactive |  |
| CO[Si](C)(CCC(F)(F)C(F)(F)C(F)(F)C(F)(F)C(F)(F)C(F)(F)F)OC |  |  | inactive |  |  | inactive |  |  |  |  |  | inactive |  | inactive | inactive | inactive | inactive | inactive | inactive | inactive |
| C=CC(=O)OCC(F)(F)C(F)(F)C(F)(F)C(F)(F)C(F)(F)C(F)(F)C(F)(F)C(F)F |  |  | inactive |  |  | inactive |  |  |  |  |  | inactive |  | inactive | inactive | inactive | inactive | inactive | inactive | inactive |
| O=C(Cl)C(F)(F)C(F)(F)C(F)(F)C(F)(F)C(F)(F)C(F)(F)F |  |  | inactive |  | 15.8 µM (active) and 21.5 µM (active) | inactive |  |  |  |  |  | inactive |  | inactive | inactive | inactive | inactive | inactive | inactive | inactive |
| CNS(=O)(=O)C(F)(F)C(F)(F)C(F)(F)C(F)(F)C(F)(F)C(F)(F)C(F)(F)C(F)(F)F |  |  | inactive |  | 14.5 µM (active) | inactive |  |  | 30 µM (active) and 2.67 µM (active) |  |  | inactive | 4.25 µM (active) and 373 nM (active) | inactive | inactive | inactive | inactive |  | inactive |  |
| OCC(F)(F)C(F)(F)C(F)(F)C(F)(F)C(F)(F)C(F)(F)CO |  |  | inactive |  |  | inactive |  |  |  |  |  | inactive |  | inactive | inactive | inactive | inactive | inactive | inactive | inactive |
| O=C(Cl)C(F)(F)C(F)(F)C(F)(F)C(F)(F)C(F)(F)C(F)(F)C(F)(F)F |  | 21.6 µM (active) | inactive | 18700 nM (active) | 30 µM (active) and 36.9 µM (active) |  |  |  | 15.9 µM (active) |  |  | inactive |  | inactive | inactive | inactive | inactive | inactive | inactive | inactive |
| O=C(O)CCC(F)(F)C(F)(F)C(F)(F)F |  |  | inactive |  |  | inactive |  |  |  |  |  | inactive |  | inactive | inactive | inactive | inactive | inactive | inactive | inactive |
| C=C(C)C(=O)OCC(F)(F)C(F)(F)C(F)(F)C(F)F |  |  | inactive |  |  | inactive |  |  |  |  |  | inactive |  | inactive | inactive | inactive | inactive | inactive | inactive | inactive |
| OCCCCC(F)(F)C(F)(F)C(F)(F)C(F)(F)F |  |  | inactive |  |  | inactive |  |  |  |  |  | inactive |  | inactive | inactive | inactive | inactive | inactive | inactive | inactive |
| O=S(=O)(O)CCC(F)(F)C(F)(F)C(F)(F)C(F)(F)C(F)(F)C(F)(F)C(F)(F)C(F)(F)F |  |  | inactive |  |  | inactive |  |  | 20.4 µM (active) |  |  | inactive |  | inactive | inactive | inactive | inactive | inactive | inactive | inactive |
| O=C(F)C1(F)C(F)(F)C(F)(F)C(F)(F)C(F)(F)C1(F)F |  |  | inactive |  |  | inactive |  |  |  |  |  | inactive |  | inactive | inactive | inactive | inactive | inactive | inactive | inactive |
| NC(O)(C(F)(F)F)C(F)(F)F |  |  | inactive |  |  | inactive |  |  |  |  |  | inactive |  | inactive | inactive | inactive | inactive | inactive | inactive | inactive |
| O=C(O)C(F)(F)OC(F)(F)C(F)(F)OC(F)(F)C(F)(F)OC(F)(F)F |  |  | inactive |  | 5.47 µM (active) and 14.2 µM (active) | inactive |  |  |  |  |  | inactive | 1.47 µM (active) | inactive | inactive | inactive | inactive | inactive | inactive | inactive |
